Assays:
[1] = target: Mitogen-activated protein kinase kinase kinase kinase 4 (Homo sapiens) (UniProt O95819); details: at 1 µM;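 further: reported figure is an averaged inhibition value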
[2] = target: Dual specificity mitogen-activated protein kinase kinase 1 (Homo sapiens) (UniProt Q02750); details: at 0.1 µM
[3] = target: Dual specificity mitogen-activated protein kinase kinase 1 (Homo sapiens) (UniProt Q02750); details: at 1 µM
[4] = target: Misshapen-like kinase 1 (Homo sapiens) (UniProt Q8N4C8); details: at 0.1 µM
Chain of Misshapen-like kinase 1 (Homo sapiens) (Q8N4C8 whole entry, looked up): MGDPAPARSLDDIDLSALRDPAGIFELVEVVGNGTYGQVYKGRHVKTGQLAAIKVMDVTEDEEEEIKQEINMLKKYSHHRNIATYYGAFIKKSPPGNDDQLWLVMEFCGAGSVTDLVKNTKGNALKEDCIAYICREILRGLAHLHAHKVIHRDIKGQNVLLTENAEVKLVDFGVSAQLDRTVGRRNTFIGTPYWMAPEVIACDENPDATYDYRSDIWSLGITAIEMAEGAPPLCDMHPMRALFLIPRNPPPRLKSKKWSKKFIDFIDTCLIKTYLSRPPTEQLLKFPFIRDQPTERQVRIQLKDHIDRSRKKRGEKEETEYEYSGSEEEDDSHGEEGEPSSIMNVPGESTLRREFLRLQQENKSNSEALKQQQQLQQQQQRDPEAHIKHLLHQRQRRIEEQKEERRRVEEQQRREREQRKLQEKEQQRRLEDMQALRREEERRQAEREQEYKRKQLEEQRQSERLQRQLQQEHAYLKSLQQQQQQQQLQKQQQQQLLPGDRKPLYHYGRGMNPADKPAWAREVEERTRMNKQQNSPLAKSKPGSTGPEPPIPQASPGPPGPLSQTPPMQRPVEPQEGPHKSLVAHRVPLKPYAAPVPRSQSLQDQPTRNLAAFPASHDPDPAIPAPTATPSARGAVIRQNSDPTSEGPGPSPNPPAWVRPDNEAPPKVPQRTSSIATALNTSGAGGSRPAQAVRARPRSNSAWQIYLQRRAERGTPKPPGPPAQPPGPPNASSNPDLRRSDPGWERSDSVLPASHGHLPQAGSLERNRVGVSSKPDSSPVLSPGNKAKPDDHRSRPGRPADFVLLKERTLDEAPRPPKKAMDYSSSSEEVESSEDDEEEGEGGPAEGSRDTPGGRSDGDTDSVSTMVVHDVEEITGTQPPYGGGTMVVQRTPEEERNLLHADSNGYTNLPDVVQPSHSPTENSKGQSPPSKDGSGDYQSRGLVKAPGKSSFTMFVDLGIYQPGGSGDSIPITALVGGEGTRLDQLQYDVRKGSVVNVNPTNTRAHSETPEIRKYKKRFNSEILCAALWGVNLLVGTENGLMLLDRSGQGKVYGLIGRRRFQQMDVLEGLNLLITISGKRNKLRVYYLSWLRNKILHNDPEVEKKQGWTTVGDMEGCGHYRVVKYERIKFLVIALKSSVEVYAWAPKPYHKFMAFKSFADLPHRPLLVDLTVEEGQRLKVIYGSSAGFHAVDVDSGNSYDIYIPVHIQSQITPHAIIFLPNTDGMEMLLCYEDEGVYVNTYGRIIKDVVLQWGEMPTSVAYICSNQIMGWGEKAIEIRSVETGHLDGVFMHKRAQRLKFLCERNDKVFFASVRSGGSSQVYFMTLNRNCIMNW

[5] = target: Misshapen-like kinase 1 (Homo sapiens) (UniProt Q8N4C8); details: at 1 µM
[6] = target: T1, Serine/threonine-protein kinase 4 (Homo sapiens) (UniProt Q13043); details: at 0.1 µM
T1 sequence (whole entry): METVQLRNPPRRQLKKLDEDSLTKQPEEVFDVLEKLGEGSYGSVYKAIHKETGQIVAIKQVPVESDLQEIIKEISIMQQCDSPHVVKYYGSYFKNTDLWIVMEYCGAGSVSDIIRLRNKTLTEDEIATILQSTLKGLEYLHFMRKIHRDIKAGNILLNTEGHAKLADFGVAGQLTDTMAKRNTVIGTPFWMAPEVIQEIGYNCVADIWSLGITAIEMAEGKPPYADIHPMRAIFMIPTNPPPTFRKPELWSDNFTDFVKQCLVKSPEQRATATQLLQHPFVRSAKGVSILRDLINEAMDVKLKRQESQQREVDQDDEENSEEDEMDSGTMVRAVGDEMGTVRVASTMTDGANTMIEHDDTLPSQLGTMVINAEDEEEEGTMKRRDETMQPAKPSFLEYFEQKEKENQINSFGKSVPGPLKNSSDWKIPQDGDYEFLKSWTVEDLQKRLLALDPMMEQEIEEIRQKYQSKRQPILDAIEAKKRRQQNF

[7] = target: T1, Serine/threonine-protein kinase 4 (Homo sapiens); details: at 1 µM
[8] = target: T2, Serine/threonine-protein kinase 3 (Homo sapiens) (UniProt Q13188); details: at 0.1 µM
T2 sequence (whole entry): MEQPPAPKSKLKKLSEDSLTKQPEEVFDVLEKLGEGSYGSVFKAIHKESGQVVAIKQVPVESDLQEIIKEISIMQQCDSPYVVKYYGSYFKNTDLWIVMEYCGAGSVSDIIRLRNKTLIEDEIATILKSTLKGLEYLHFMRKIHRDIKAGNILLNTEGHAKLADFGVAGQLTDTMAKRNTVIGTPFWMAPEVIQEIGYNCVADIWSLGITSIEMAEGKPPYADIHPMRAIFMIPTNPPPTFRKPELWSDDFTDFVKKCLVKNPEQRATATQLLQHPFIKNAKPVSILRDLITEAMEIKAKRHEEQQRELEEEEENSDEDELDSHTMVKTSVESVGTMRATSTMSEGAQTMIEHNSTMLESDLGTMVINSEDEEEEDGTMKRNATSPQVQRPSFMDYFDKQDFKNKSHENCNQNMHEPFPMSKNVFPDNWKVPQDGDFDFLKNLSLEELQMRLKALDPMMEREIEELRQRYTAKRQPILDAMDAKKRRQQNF

[9] = target: T2, Serine/threonine-protein kinase 3 (Homo sapiens); details: at 1 µM
[10] = target: Serine/threonine-protein kinase 26 (Homo sapiens) (UniProt Q9P289); details: at 0.1 µM
Chain of Serine/threonine-protein kinase 26 (Homo sapiens) (Q9P289 2-416 limits assumed): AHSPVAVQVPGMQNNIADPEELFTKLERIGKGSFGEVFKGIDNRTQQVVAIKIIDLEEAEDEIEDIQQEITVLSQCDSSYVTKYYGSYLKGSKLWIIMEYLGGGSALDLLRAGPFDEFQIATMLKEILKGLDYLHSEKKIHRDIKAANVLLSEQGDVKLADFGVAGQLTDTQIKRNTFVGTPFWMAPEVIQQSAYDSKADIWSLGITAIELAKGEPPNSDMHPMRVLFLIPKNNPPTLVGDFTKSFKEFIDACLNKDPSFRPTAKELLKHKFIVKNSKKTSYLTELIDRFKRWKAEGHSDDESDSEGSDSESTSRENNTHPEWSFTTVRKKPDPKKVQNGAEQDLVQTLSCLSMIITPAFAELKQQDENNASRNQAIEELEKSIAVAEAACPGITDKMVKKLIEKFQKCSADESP

[11] = target: Serine/threonine-protein kinase 26 (Homo sapiens) (UniProt Q9P289); details: at 1 µM
[12] = target: Serine/threonine-protein kinase PAK 1 (Homo sapiens) (UniProt Q13153); details: at 0.1 µM
Chain of Serine/threonine-protein kinase PAK 1 (Homo sapiens) (Q13153 whole entry): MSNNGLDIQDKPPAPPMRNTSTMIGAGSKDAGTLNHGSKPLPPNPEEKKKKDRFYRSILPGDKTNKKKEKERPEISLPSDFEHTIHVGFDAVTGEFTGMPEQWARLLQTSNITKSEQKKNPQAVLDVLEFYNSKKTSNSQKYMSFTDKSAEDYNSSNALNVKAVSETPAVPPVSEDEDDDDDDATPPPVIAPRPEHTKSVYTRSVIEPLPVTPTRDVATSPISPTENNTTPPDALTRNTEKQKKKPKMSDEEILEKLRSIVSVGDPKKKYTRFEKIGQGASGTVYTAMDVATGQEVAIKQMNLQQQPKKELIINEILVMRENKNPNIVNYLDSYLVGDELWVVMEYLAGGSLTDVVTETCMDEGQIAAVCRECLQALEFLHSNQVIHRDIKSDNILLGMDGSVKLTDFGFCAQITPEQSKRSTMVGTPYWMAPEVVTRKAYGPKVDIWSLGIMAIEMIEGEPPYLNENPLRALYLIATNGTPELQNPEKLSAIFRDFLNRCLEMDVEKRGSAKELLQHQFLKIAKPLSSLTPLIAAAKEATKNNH

[13] = target: Serine/threonine-protein kinase PAK 1 (Homo sapiens) (UniProt Q13153); details: at 1 µM
[14] = target: Serine/threonine-protein kinase PAK 2 (Homo sapiens) (UniProt Q13177); details: at 0.1 µM
[15] = target: Serine/threonine-protein kinase PAK 2 (Homo sapiens) (UniProt Q13177); details: at 1 µM
[16] = target: Serine/threonine-protein kinase PAK 3 (Homo sapiens) (UniProt O75914); details: at 0.1 µM
Chain of Serine/threonine-protein kinase PAK 3 (Homo sapiens) (O75914 whole entry, looked up): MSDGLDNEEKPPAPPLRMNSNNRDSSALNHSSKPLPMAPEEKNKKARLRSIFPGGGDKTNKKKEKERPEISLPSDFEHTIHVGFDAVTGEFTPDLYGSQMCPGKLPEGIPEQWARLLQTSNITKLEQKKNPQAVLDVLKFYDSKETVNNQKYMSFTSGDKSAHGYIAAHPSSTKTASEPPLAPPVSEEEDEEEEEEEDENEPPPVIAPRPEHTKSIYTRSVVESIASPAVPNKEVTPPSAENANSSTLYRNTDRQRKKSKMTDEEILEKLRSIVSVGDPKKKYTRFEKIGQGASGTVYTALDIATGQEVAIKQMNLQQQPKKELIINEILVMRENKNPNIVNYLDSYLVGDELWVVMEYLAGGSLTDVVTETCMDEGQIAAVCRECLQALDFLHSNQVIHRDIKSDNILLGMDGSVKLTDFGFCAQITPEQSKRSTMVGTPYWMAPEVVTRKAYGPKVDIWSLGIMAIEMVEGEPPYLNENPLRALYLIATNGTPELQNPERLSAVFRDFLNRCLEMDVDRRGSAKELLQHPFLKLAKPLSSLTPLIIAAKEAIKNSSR

[17] = target: Serine/threonine-protein kinase PAK 3 (Homo sapiens) (UniProt O75914); details: at 1 µM
[18] = target: Serine/threonine-protein kinase PAK 5 (Homo sapiens) (UniProt Q9P286); details: at 0.1 µM
Chain of Serine/threonine-protein kinase PAK 5 (Homo sapiens) (Q9P286 whole entry, looked up): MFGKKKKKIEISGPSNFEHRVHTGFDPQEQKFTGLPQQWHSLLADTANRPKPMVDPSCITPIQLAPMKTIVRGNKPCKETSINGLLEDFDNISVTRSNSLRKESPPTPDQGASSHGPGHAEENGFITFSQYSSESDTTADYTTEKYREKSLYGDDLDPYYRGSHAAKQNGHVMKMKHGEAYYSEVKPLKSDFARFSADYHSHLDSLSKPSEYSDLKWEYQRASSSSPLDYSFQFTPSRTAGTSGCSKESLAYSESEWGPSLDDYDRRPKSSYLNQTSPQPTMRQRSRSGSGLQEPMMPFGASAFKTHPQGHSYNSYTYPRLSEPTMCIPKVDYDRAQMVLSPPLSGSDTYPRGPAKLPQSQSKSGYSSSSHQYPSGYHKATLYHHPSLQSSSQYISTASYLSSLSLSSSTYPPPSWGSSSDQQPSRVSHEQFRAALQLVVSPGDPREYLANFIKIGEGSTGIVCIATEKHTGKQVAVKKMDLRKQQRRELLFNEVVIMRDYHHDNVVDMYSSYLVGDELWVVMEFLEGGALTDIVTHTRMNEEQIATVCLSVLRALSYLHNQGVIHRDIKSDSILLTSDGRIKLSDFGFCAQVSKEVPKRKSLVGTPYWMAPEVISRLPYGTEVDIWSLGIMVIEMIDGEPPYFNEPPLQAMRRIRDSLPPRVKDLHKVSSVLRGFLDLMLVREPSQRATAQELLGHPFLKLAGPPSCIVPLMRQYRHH

[19] = target: Serine/threonine-protein kinase PAK 5 (Homo sapiens) (UniProt Q9P286); details: at 1 µM
[20] = target: Serine/threonine-protein kinase PAK 6 (Homo sapiens) (UniProt Q9NQU5); details: at 0.1 µM;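 further: mean PAK6 inhibition reported from the GSK PKIS screen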
Chain of Serine/threonine-protein kinase PAK 6 (Homo sapiens) (Q9NQU5 whole entry, looked up): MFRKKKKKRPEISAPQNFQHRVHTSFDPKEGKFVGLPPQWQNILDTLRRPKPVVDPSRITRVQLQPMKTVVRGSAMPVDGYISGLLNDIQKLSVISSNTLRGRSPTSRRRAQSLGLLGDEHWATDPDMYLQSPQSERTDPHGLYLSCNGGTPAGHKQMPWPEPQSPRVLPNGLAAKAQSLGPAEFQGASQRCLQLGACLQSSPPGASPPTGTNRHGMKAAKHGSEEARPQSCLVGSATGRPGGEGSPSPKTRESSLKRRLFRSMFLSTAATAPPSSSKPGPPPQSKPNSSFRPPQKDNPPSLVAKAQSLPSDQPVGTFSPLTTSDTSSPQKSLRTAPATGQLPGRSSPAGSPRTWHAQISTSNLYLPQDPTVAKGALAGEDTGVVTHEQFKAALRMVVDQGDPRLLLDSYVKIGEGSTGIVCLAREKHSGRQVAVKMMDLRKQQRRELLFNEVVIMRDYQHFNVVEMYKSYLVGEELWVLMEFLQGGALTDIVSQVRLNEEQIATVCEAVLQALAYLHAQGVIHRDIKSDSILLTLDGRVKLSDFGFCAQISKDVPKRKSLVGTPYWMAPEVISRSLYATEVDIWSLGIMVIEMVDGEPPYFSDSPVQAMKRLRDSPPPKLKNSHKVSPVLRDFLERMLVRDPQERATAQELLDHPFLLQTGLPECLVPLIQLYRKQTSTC

Chain of Dual specificity mitogen-activated protein kinase kinase 1 (Homo sapiens) (Q02750 whole entry): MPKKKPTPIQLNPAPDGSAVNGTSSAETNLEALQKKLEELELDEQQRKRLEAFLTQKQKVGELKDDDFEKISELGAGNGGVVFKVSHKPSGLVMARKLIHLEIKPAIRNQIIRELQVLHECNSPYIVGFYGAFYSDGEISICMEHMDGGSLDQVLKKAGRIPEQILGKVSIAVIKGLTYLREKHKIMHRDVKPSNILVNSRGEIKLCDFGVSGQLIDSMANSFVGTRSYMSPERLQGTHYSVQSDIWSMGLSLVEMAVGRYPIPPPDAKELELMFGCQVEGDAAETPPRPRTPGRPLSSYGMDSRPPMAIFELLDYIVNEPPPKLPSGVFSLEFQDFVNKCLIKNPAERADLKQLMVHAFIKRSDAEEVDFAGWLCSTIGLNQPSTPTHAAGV

SMILES: COc1ccc2[nH]c3c4[nH]c5ccc(OC)cc5c4c4c(c3c2c1)C(=O)NC4=O
- inhibition [1]: 88.4%
- inhibition [2]: 4.86%
- inhibition [3]: 7.06%
- inhibition [4]: 81.3%
- inhibition [5]: 84.8%
- inhibition [6]: 13%
- inhibition [7]: 42%
- inhibition [8]: 14.2%
- inhibition [9]: 42.4%
- inhibition [10]: 4.27%
- inhibition [11]: 14%
- inhibition [12]: 5.41%
- inhibition [13]: 7.72%
- inhibition [14]: 1.43%
- inhibition [15]: 3.51%
- inhibition [16]: 4%
- inhibition [17]: 5.61%
- inhibition [18]: 5.43%
- inhibition [19]: 4.46%
- inhibition [20]: 4.49%

SMILES: CCn1cc(-c2ccnc3[nH]ccc23)c(-c2cccc(NC(=O)Nc3ccc(OCc4ccccc4)cc3)c2)n1
- inhibition [1]: 27.8%
- inhibition [2]: 0.08%
- inhibition [3]: 1.59%
- inhibition [4]: 3%
- inhibition [5]: 30.9%
- inhibition [6]: 1.36%
- inhibition [7]: 1.63%
- inhibition [8]: 2.37%
- inhibition [9]: 2.77%
- inhibition [10]: 0.67%
- inhibition [11]: -5.19%
- inhibition [12]: 0.97%
- inhibition [13]: 0.73%
- inhibition [14]: -0.8%
- inhibition [15]: -0.35%
- inhibition [16]: 1.3%
- inhibition [17]: 1.28%
- inhibition [18]: -1.74%
- inhibition [19]: -3.66%
- inhibition [20]: 5.15%

SMILES: N#Cc1c(NC(=O)CN2CCOCC2)sc2c1CCCC2
- inhibition [1]: 8.62%
- inhibition [2]: 6.12%
- inhibition [3]: 5.95%
- inhibition [4]: 6.83%
- inhibition [5]: 6.87%
- inhibition [6]: 5.59%
- inhibition [7]: 8.28%
- inhibition [8]: 4.7%
- inhibition [9]: 8.26%
- inhibition [10]: -1.62%
- inhibition [11]: -0.59%
- inhibition [12]: 8.81%
- inhibition [13]: 4.43%
- inhibition [14]: 1.25%
- inhibition [15]: 0.76%
- inhibition [16]: 3.48%
- inhibition [17]: 4.91%
- inhibition [18]: 2.38%
- inhibition [19]: 3.24%
- inhibition [20]: 0.72%

SMILES: COC(=O)Nc1nc2ccc(S(=O)(=O)c3ccc(NC(=O)Nc4cc(C(F)(F)F)ccc4F)cc3)cc2[nH]1
- inhibition [1]: 6.09%
- inhibition [2]: 2.83%
- inhibition [3]: 2.72%
- inhibition [4]: 5.17%
- inhibition [5]: 8.15%
- inhibition [6]: 3.71%
- inhibition [7]: 4.43%
- inhibition [8]: 4%
- inhibition [9]: 3.06%
- inhibition [10]: 0.89%
- inhibition [11]: -2.57%
- inhibition [12]: 5.36%
- inhibition [13]: 4.48%
- inhibition [14]: 2.17%
- inhibition [15]: 1.9%
- inhibition [16]: 2.62%
- inhibition [17]: 3.11%
- inhibition [18]: -4.37%
- inhibition [19]: -3.51%
- inhibition [20]: -3.27%

SMILES: COc1ccc(-c2cc3c(N)ncnc3o2)cc1
- inhibition [1]: 9.41%
- inhibition [2]: -0.07%
- inhibition [3]: 1.35%
- inhibition [4]: 1.42%
- inhibition [5]: 6.5%
- inhibition [6]: -2%
- inhibition [7]: -0.96%
- inhibition [8]: -3.02%
- inhibition [9]: -0.72%
- inhibition [10]: 1.44%
- inhibition [11]: 0.97%
- inhibition [12]: -2.64%
- inhibition [13]: -0.27%
- inhibition [14]: -2.02%
- inhibition [15]: -0.84%
- inhibition [16]: -1.87%
- inhibition [17]: -1.01%
- inhibition [18]: -1.3%
- inhibition [19]: -1.65%
- inhibition [20]: -8.16%

SMILES: CS(=O)(=O)CCNCc1coc(-c2ccc3ncnc(Nc4ccc(OCc5ccccc5)cc4)c3c2)c1
- inhibition [1]: 7.26%
- inhibition [2]: 2.33%
- inhibition [3]: 3.36%
- inhibition [4]: 5.08%
- inhibition [5]: 4.66%
- inhibition [6]: 2.75%
- inhibition [7]: 3.41%
- inhibition [8]: 4.25%
- inhibition [9]: 3.71%
- inhibition [10]: -2.22%
- inhibition [11]: 2.64%
- inhibition [12]: 2.37%
- inhibition [13]: 4.92%
- inhibition [14]: 0.82%
- inhibition [15]: 0.14%
- inhibition [16]: 3.37%
- inhibition [17]: 3.31%
- inhibition [18]: 3.59%
- inhibition [19]: 3.38%
- inhibition [20]: -4%

SMILES: COC(=O)Nc1nc2ccc(Oc3ccc(NC(=O)Nc4cccc(Cl)c4)cc3)cc2[nH]1
- inhibition [1]: 3.87%
- inhibition [2]: 1.15%
- inhibition [3]: 0.9%
- inhibition [4]: 2.55%
- inhibition [5]: 4.97%
- inhibition [6]: 2.25%
- inhibition [7]: 1.87%
- inhibition [8]: 3.48%
- inhibition [9]: 4.19%
- inhibition [10]: -1.11%
- inhibition [11]: 1.03%
- inhibition [12]: 5.21%
- inhibition [13]: 1.37%
- inhibition [14]: -0.81%
- inhibition [15]: 0.02%
- inhibition [16]: 1.03%
- inhibition [17]: 2.18%
- inhibition [18]: 2.63%
- inhibition [19]: 3.67%
- inhibition [20]: -3.19%

SMILES: Fc1ccc(-c2cc(-c3c[nH]nc3-c3ccccn3)ccn2)cc1
- inhibition [1]: 59.6%
- inhibition [2]: 5.25%
- inhibition [3]: 3.85%
- inhibition [4]: 10.7%
- inhibition [5]: 44.4%
- inhibition [6]: 4.5%
- inhibition [7]: 6.92%
- inhibition [8]: 6.43%
- inhibition [9]: 7.79%
- inhibition [10]: -0.73%
- inhibition [11]: 1.02%
- inhibition [12]: 6.01%
- inhibition [13]: 5.42%
- inhibition [14]: 1.23%
- inhibition [15]: 1.38%
- inhibition [16]: 4.08%
- inhibition [17]: 5.11%
- inhibition [18]: 6.2%
- inhibition [19]: 2.37%
- inhibition [20]: -1.74%

SMILES: COc1ccc(-c2cc(-c3c[nH]nc3-c3ccccn3)ccn2)cc1
- inhibition [1]: 80.3%
- inhibition [2]: 6.36%
- inhibition [3]: 4.25%
- inhibition [4]: 24.6%
- inhibition [5]: 72.7%
- inhibition [6]: 7.65%
- inhibition [7]: 10.6%
- inhibition [8]: 9.35%
- inhibition [9]: 10.1%
- inhibition [10]: -2.95%
- inhibition [11]: -0.46%
- inhibition [12]: 0.78%
- inhibition [13]: 3.96%
- inhibition [14]: 2.66%
- inhibition [15]: 1.63%
- inhibition [16]: 5.46%
- inhibition [17]: 5.49%
- inhibition [18]: 3.54%
- inhibition [19]: 1.94%
- inhibition [20]: 6.89%

SMILES: COC(=O)c1sc(-n2cnc3cc(OC)c(OC)cc32)cc1OCc1ccccc1C(F)(F)F
- inhibition [1]: 10.1%
- inhibition [2]: 5.37%
- inhibition [3]: 4.96%
- inhibition [4]: 5.47%
- inhibition [5]: 11.2%
- inhibition [6]: 4.68%
- inhibition [7]: 9.69%
- inhibition [8]: 5.78%
- inhibition [9]: 9.15%
- inhibition [10]: -1.48%
- inhibition [11]: 0.54%
- inhibition [12]: 7.38%
- inhibition [13]: 9.12%
- inhibition [14]: 1.91%
- inhibition [15]: 1.84%
- inhibition [16]: 3.84%
- inhibition [17]: 4.18%
- inhibition [18]: -1.22%
- inhibition [19]: -4.74%
- inhibition [20]: -7.92%

SMILES: COc1cc(Nc2nccc(Nc3ccc4c(C)n[nH]c4c3)n2)cc(OC)c1OC
- inhibition [1]: 12.4%
- inhibition [2]: 2.25%
- inhibition [3]: 4.1%
- inhibition [4]: 2.58%
- inhibition [5]: 11%
- inhibition [6]: 5.05%
- inhibition [7]: 7.86%
- inhibition [8]: 5.15%
- inhibition [9]: 6.19%
- inhibition [10]: 1.12%
- inhibition [11]: 3%
- inhibition [12]: 2.19%
- inhibition [13]: 7.51%
- inhibition [14]: 0.97%
- inhibition [15]: 3.21%
- inhibition [16]: 2.53%
- inhibition [17]: 5.23%
- inhibition [18]: 1.57%
- inhibition [19]: 15.3%
- inhibition [20]: -4.29%

SMILES: CNC(=O)c1cc(-c2ccc(F)cc2)cc(-c2ccc(S(=O)(=O)N3CCCC3)cc2)c1N
- inhibition [1]: 7.55%
- inhibition [2]: 2.79%
- inhibition [3]: 4.52%
- inhibition [4]: 4.69%
- inhibition [5]: 5.6%
- inhibition [6]: 0.78%
- inhibition [7]: 1.31%
- inhibition [8]: 0.82%
- inhibition [9]: 1.3%
- inhibition [10]: -0.65%
- inhibition [11]: -1.61%
- inhibition [12]: 3.68%
- inhibition [13]: 9.51%
- inhibition [14]: 1.46%
- inhibition [15]: 0.63%
- inhibition [16]: 3.43%
- inhibition [17]: 5.29%
- inhibition [18]: 2.26%
- inhibition [19]: 3.67%
- inhibition [20]: -9.04%

SMILES: CCn1c(-c2nonc2N)nc2ccccc21
- inhibition [1]: 22.5%
- inhibition [2]: 4.06%
- inhibition [3]: 4.74%
- inhibition [4]: 5.52%
- inhibition [5]: 13.2%
- inhibition [6]: 5.56%
- inhibition [7]: 7.11%
- inhibition [8]: 6.31%
- inhibition [9]: 5.79%
- inhibition [10]: -1.3%
- inhibition [11]: -1.31%
- inhibition [12]: 5%
- inhibition [13]: 6.81%
- inhibition [14]: 3.34%
- inhibition [15]: 2.08%
- inhibition [16]: 1.86%
- inhibition [17]: 4.13%
- inhibition [18]: 5.02%
- inhibition [19]: 8.78%
- inhibition [20]: 0.13%
